In the supplement of paper PMC8728848:
The sample as a whole holds a higher share of the strongest signals than the screen did.

How the values were obtained:
Experiment in all cases: glycan array binding signal (z-score within array); higher = stronger binding
Conditions in all cases: glycan notation: IUPAC condensed, linker removed
[1] = molecular target: Fuc(a1-2)Gal(b1-3)GalNAc(b1-4)[Neu5Ac(a2-3)]Gal(b1-4)Glc
In short: (§1)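 Columns mapping to the same glycan were averaged after glycan names were converted to IUPAC-condensed notation. The data come from 3228 arrays in the Consortium for Functional Glycomics database, limited to those with an available protein sequence. Binding is reported as a within-array Z-score averaged across arrays of one protein sequence and across linkers.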

[2] = molecular target: Fuc(a1-2)Gal6S(b1-3)GlcNAc6S
In short: as §1

[3] = molecular target: Fuc(a1-2)[Gal(a1-3)]Gal(b1-4)[Fuc(a1-3)]Glc
In short: as §1

[4] = molecular target: Fuc(a1-2)[GalNAc(a1-3)]Gal(b1-3)GlcNAc(b1-6)GalNAc
In short: as §1

[5] = molecular target: Fuc(a1-2)[GalNAc(a1-3)]Gal(b1-4)GlcNAc(b1-3)Gal(b1-4)GlcNAc(b1-3)Gal(b1-4)GlcNAc
In short: as §1

[6] = molecular target: Fuc(a1-2)[GalNAc(b1-3)]Gal
In short: as §1

[7] = molecular target: Fuc(a1-3)[Gal3S(b1-4)]Glc
In short: as §1

Fuc(b1-3)GlcNAc = molecular target: Fuc(b1-3)GlcNAc
In short: as §1

Gal(a1-3)Gal(b1-4)Glc = molecular target: Gal(a1-3)Gal(b1-4)Glc
In short: as §1

[8] = molecular target: Gal(a1-3)[Gal(a1-4)]Gal(b1-4)GlcNAc
In short: as §1

[9] = molecular target: Gal(a1-4)Gal(b1-4)GlcNAc(b1-2)Man(a1-3)[Gal(a1-4)Gal(b1-4)GlcNAc(b1-2)Man(a1-6)]Man(b1-4)GlcNAc(b1-4)GlcNAc
In short: as §1

Gal(b1-3)GalNAc = molecular target: Gal(b1-3)GalNAc
In short: as §1

[10] = molecular target: Gal(b1-3)GalNAc(b1-3)Gal(a1-4)Gal(b1-4)Glc
In short: as §1

[11] = molecular target: Gal(b1-3)GlcNAc(b1-3)Gal(b1-4)GlcNAc(b1-2)Man(a1-3)[Gal(b1-3)GlcNAc(b1-3)Gal(b1-4)GlcNAc(b1-2)Man(a1-6)]Man(b1-4)GlcNAc(b1-4)GlcNAc
In short: as §1

[12] = molecular target: Gal(b1-4)GlcNAc(b1-3)Gal(b1-4)GlcNAc(b1-3)GalNAc
In short: as §1

[13] = molecular target: Gal(b1-4)GlcNAc(b1-3)GalNAc
In short: as §1

Gal3S6S(b1-4)GlcNAc = molecular target: Gal3S6S(b1-4)GlcNAc
In short: as §1

GalNAc(a1-3)Gal = molecular target: GalNAc(a1-3)Gal
In short: as §1

GalNAc(b1-3)Gal = molecular target: GalNAc(b1-3)Gal
In short: as §1

[14] = molecular target: GalNAc(b1-3)Gal(a1-4)Gal(b1-4)GlcNAc
In short: as §1

[15] = molecular target: GalNAc(b1-3)Gal(a1-4)Gal(b1-4)GlcNAc(b1-3)Gal(b1-4)Glc
In short: as §1

[16] = molecular target: GalNAc(b1-3)Gal(a1-6)Gal(b1-4)Glc
In short: as §1

GalNAc(b1-4)GlcNAc = molecular target: GalNAc(b1-4)GlcNAc
In short: as §1

[17] = molecular target: GalNAc(b1-4)GlcNAc(b1-2)Man
In short: as §1

[18] = molecular target: GalNAc(b1-4)GlcNAc(b1-2)Man(a1-3)[GalNAc(b1-4)GlcNAc(b1-2)Man(a1-6)]Man(b1-4)GlcNAc(b1-4)GlcNAc
In short: as §1

[19] = molecular target: GalNAc(b1-4)GlcNAc(b1-3)GalNAc(b1-4)GlcNAc
In short: as §1

GalNAc(b1-4)GlcNAc6S = molecular target: GalNAc(b1-4)GlcNAc6S
In short: as §1

[20] = molecular target: Glc(a1-4)Glc(a1-4)Glc(a1-4)Glc
In short: as §1

[21] = molecular target: GlcNAc(b1-2)Man(a1-3)[GlcNAc(b1-2)Man(a1-6)]Man(b1-4)GlcNAc(b1-4)[Fuc(a1-6)]GlcNAc
In short: as §1

[22] = molecular target: GlcNAc(b1-2)Man(a1-3)[GlcNAc(b1-4)][GlcNAc(b1-2)Man(a1-6)]Man(b1-4)GlcNAc(b1-4)GlcNAc
In short: as §1

[23] = molecular target: GlcNAc(b1-2)[GlcNAc(b1-4)]Man(a1-3)[GlcNAc(b1-4)][GlcNAc(b1-2)[GlcNAc(b1-6)]Man(a1-6)]Man(b1-4)GlcNAc(b1-4)[Fuc(a1-6)]GlcNAc
In short: as §1

[24] = molecular target: GlcNAc(b1-4)Gal(b1-4)GlcNAc
In short: as §1

[25] = molecular target: Man(a1-2)Man(a1-3)[Man(a1-2)Man(a1-6)]Man
In short: as §1

[26] = molecular target: Man(a1-2)Man(a1-6)[Man(a1-3)]Man(a1-6)[Man(a1-2)Man(a1-2)Man(a1-3)]Man
In short: as §1

[27] = molecular target: Man(a1-3)[Man(a1-6)]Man(b1-4)GlcNAc(b1-4)GlcNAc
In short: as §1

[28] = molecular target: Man(a1-3)[Man(a1-6)]Man(b1-4)GlcNAc(b1-4)[Fuc(a1-6)]GlcNAc
In short: as §1

[29] = molecular target: Neu5Ac(a2-3)Gal(b1-3)GalNAc(b1-4)[Neu5Ac(a2-3)]Gal(b1-4)Glc
In short: as §1

[30] = molecular target: Neu5Ac(a2-3)Gal(b1-3)GlcNAc(b1-6)GalNAc
In short: as §1

[31] = molecular target: Neu5Ac(a2-3)Gal(b1-3)[Neu5Ac(a2-6)]GalNAc
In short: as §1

[32] = molecular target: Neu5Ac(a2-3)Gal(b1-3)[Neu5Ac(a2-6)]GlcNAc(b1-3)[Fuc(a1-3)[Gal(b1-4)]GlcNAc(b1-6)]Gal(b1-4)Glc
In short: as §1

[33] = molecular target: Neu5Ac(a2-3)Gal(b1-4)GlcNAc(b1-3)Gal(b1-4)GlcNAc(b1-3)GalNAc
In short: as §1

[34] = molecular target: Neu5Ac(a2-6)Gal(b1-4)GlcNAc(b1-3)[Neu5Ac(a2-6)Gal(b1-4)GlcNAc(b1-6)]GalNAc
In short: as §1

[35] = molecular target: Neu5Ac(a2-6)Gal(b1-4)GlcNAc(b1-6)GalNAc
In short: as §1

[36] = molecular target: Neu5Ac(a2-8)Neu5Ac(a2-8)Neu5Ac(a2-8)Neu5Ac(a2-3)[GalNAc(b1-4)]Gal(b1-4)Glc
In short: as §1

[37] = molecular target: Neu5Gc(a2-3)Gal(b1-3)[Fuc(a1-4)]GlcNAc
In short: as §1

B1: CSA (Cytisus scoparius), P29257 (protein)
chain: SEELSFSFTKFKTDQKNLILQRDALITPTGKLQLTTVENGKPAAYSLGRALYSTPIHIWDKSTGDEASFATFFSFVISDAPNPSTAATDGLAFFLAPADTQPQSAGGYLGLFEKDSSYNSSNQIVAVEFDTYYNSAWDPQTNPHIGIDVNTIKSKKVSSWGFKNGNVATVLITYQPSSKSLVASLVYPSGQTSDKTSYIISANVDLKATVPEWVRIGFSATTGQTDNYIETHDILSWSFKSKLPATKN
glycan array binding signal (z-score) [1]: -0.177
glycan array binding signal (z-score) [2]: -0.196
glycan array binding signal (z-score) [3]: -0.201
glycan array binding signal (z-score) [4]: -0.214
glycan array binding signal (z-score) [5]: -0.012
glycan array binding signal (z-score) [6]: 4.5
glycan array binding signal (z-score) [7]: -0.165
glycan array binding signal (z-score) (Fuc(b1-3)GlcNAc): -0.186
glycan array binding signal (z-score) (Gal(a1-3)Gal(b1-4)Glc): -0.157
glycan array binding signal (z-score) [8]: -0.124
glycan array binding signal (z-score) [9]: -0.162
glycan array binding signal (z-score) (Gal(b1-3)GalNAc): -0.159
glycan array binding signal (z-score) [10]: 0.019
glycan array binding signal (z-score) [11]: -0.157
glycan array binding signal (z-score) [12]: 0.306
glycan array binding signal (z-score) [13]: -0.162
glycan array binding signal (z-score) (Gal3S6S(b1-4)GlcNAc): -0.186
glycan array binding signal (z-score) (GalNAc(a1-3)Gal): 3.51
glycan array binding signal (z-score) (GalNAc(b1-3)Gal): 2.98
glycan array binding signal (z-score) [14]: 3.35
glycan array binding signal (z-score) [15]: 2.76
glycan array binding signal (z-score) [16]: 4.13
glycan array binding signal (z-score) (GalNAc(b1-4)GlcNAc): 6.99
glycan array binding signal (z-score) [17]: 8.12
glycan array binding signal (z-score) [18]: 3.25
glycan array binding signal (z-score) [19]: 12.4
glycan array binding signal (z-score) (GalNAc(b1-4)GlcNAc6S): 9.73
glycan array binding signal (z-score) [20]: -0.19
glycan array binding signal (z-score) [21]: -0.139
glycan array binding signal (z-score) [22]: -0.238
glycan array binding signal (z-score) [23]: -0.166
glycan array binding signal (z-score) [24]: -0.213
glycan array binding signal (z-score) [25]: -0.234
glycan array binding signal (z-score) [26]: -0.179
glycan array binding signal (z-score) [27]: -0.142
glycan array binding signal (z-score) [28]: -0.225
glycan array binding signal (z-score) [29]: -0.247
glycan array binding signal (z-score) [30]: -0.235
glycan array binding signal (z-score) [31]: -0.159
glycan array binding signal (z-score) [32]: -0.146
glycan array binding signal (z-score) [33]: -0.216
glycan array binding signal (z-score) [34]: -0.172
glycan array binding signal (z-score) [35]: -0.202
glycan array binding signal (z-score) [36]: -0.149
glycan array binding signal (z-score) [37]: -0.202
